Laboratory results as given in PubChem BioAssay AID1159580 (chemical genetic matrix, 2015).
Where “and” joins values, the source holds several entries; their conditions need not be identical. Identical values can stand only once. In all, about 5,500 compounds went through this assay and about 2,000 (36%) were called active. About 18% were inconclusive and are not listed. No stated cut-off is given here; in the data, active means normalized growth mostly below about 0.91 (no sharp cut-off); inconclusive means no clear call, values can overlap the other calls; inactive means mostly above about 0.92. The list shows a part of the results.

Test: chemical genetic growth profiling, strain panel (AID 1159580);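 further: tested at 20 µM; growth read once vehicle control cultures reached saturation at 30 °C; 1 = growth at the plate median or of vehicle wells; lower values mean less growth of the strain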
Conditions: S. cerevisiae deletion strains, growth OD

Measured: normalized growth

COc1cc(NS(=O)(=O)c2ccc(N)cc2)ncn1
inactive: locus YAL013W, strain DEP1, active compounds read low 0.998 | locus YAL021C, strain ccr4, active compounds read low 0.988 | locus YAL026C, strain drs2, active compounds read low 0.978 | locus YAL030W, strain snc1, active compounds read low 0.999 | locus YBL061C, strain skt5, active compounds read low 0.987 | locus YBR009C, strain hhf1, active compounds read low 0.996 | locus YBR021W, strain FUR4, active compounds read low 1 | locus YBR023C, strain chs3, active compounds read low 0.983 | locus YBR171W, strain sec66, active compounds read low 0.968 | locus YBR229C, strain ROT2, active compounds read low 0.955 | locus YBR231C, strain swc5, active compounds read low 0.979 | locus YBR279W, strain paf1, active compounds read low 0.964 | locus YCL011C, strain gbp2, active compounds read low 0.968 | locus YCL016C, strain dcc1, active compounds read low 0.981 | locus YCL029C, strain bik1, active compounds read low 0.977 | locus YCL061C, strain MRC1, active compounds read low 0.979 | locus YCL069W, strain vba3, active compounds read low 0.98 | locus YCR088W, strain abp1, active compounds read low 0.97 | locus YDL005C, strain med2, active compounds read low 0.978 | locus YDL035C, strain GPR1, active compounds read low 0.993 | locus YDL040C, strain nat1, active compounds read low 0.969 | locus YDL074C, strain BRE1, active compounds read low 0.966 | locus YDL101C, strain DUN1, active compounds read low 0.979 | locus YDL134C, strain PPH21, active compounds read low 1.01 | locus YDL185W, strain tfp1, active compounds read low 0.983 | locus YDL192W, strain arf1, active compounds read low 0.978 | locus YDR001C, strain nth1, active compounds read low 0.973 | locus YDR069C, strain doa4, active compounds read low 1.03 | locus YDR101C, strain arx1, active compounds read low 0.972 | locus YDR137W, strain rgp1, active compounds read low 0.991 | locus YDR159W, strain sac3, active compounds read low 0.916 | locus YDR162C, strain NBP2, active compounds read low 0.995 | locus YDR195W, strain ref2 0.918 | locus YDR297W, strain sur2, active compounds read low 1 | locus YDR318W, strain mcm21, active compounds read low 0.988 | locus YDR334W, strain swr1, active compounds read low 0.948 | locus YDR335W, strain msn5, active compounds read low 0.971 | locus YDR388W, active compounds read low 0.979 | locus YDR392W, strain spt3, active compounds read low 0.982 | locus YDR502C, strain sam2, active compounds read low 0.984 | locus YEL003W, strain gim4, active compounds read low 1 | locus YEL037C, strain rad23, active compounds read low 0.999 | locus YEL061C, strain CIN8 (second series), active compounds read low 0.96 | locus YEL061C, strain CIN8, active compounds read low 0.982 | locus YER015W, strain faa2, active compounds read low 0.984 | locus YER016W, strain bim1, active compounds read low 0.992 | locus YER110C, active compounds read low 0.973 | locus YER111C, strain swi4, active compounds read low 0.968 | locus YER155C, strain BEM2 (second series), active compounds read low 0.975 | locus YER155C, strain BEM2, active compounds read low 1 | locus YER167W, strain BCK2, active compounds read low 0.992 | locus YFR010W, strain ubp6, active compounds read low 0.97 | locus YGL078C, strain dbp3, active compounds read low 0.977 | locus YGL086W, strain mad1, active compounds read low 0.981 | locus YGL167C, strain pmr1, active compounds read low 0.981 | locus YGL173C, strain kem1, active compounds read low 0.993 | locus YGL227W, strain vid30, active compounds read low 0.959 | locus YGL240W, strain doc1, active compounds read low 0.958 | locus YGL248W, strain PDE1, active compounds read low 0.978 | locus YGL253W, strain hxk2, active compounds read low 0.979 | locus YGR078C, strain PAC10, active compounds read low 0.977 | locus YGR135W, strain pre9, active compounds read low 0.999 | locus YGR252W, strain gcn5, active compounds read low 0.987 | locus YHR013C, strain ard1, active compounds read low 0.986 | locus YHR027C, strain rpn1, active compounds read low 0.983 | locus YHR030C, strain SLT2, active compounds read low 0.997 and 0.991 | locus YHR079C, strain IRE1 (second series), active compounds read low 0.99 | locus YHR079C, strain IRE1, active compounds read low 0.97 | locus YHR094C, strain hxt1, active compounds read low 0.987 | locus YHR129C, strain ARP1, active compounds read low 0.995 | locus YHR142W, strain chs7, active compounds read low 0.968 | locus YHR200W, strain rpn10, active compounds read low 0.982 | locus YIL066C, strain RNR3, active compounds read low 0.976 | locus YIL073C, strain SPO22, active compounds read low 1.02 | locus YIL125W, strain kgd1, active compounds read low 0.982 | locus YIR030C, strain dcg1, active compounds read low 0.974 | locus YJL092W, strain hpr5, active compounds read low 0.98 | locus YJL095W, strain BCK1 (second series), active compounds read low 0.976 | locus YJL095W, strain BCK1, active compounds read low 0.989 and 0.983 | locus YJL115W, strain asf1, active compounds read low 0.964 | locus YJL129C, strain trk1, active compounds read low 0.963 | locus YJL134W, strain LCB3, active compounds read low 0.992 | locus YJL154C, strain vps35, active compounds read low 0.971 | locus YJL164C, strain tpk1, active compounds read low 1 | locus YJL166W, strain qcr8, active compounds read low 0.982 | locus YJL168C, strain set2, active compounds read low 0.985 | locus YJL187C, strain SWE1 (second series), active compounds read low 0.962 | locus YJL187C, strain SWE1, active compounds read low 0.981 | locus YJR043C, strain POL32, active compounds read low 0.994 | locus YJR066W, strain TOR1, active compounds read low 0.943
